Experiment [1] deals with Mitogen-activated protein kinase 10 (Mus musculus) (UniProt Q61831). The experiment in a line: JNK3 AlphaScreen Assay (AID 530).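 Also: kinase came from lysate of stimulated human HepG2 cells; signal reports phosphorylation of biotinylated GST-cJun 1-79 at Ser73 with 10 µM ATP; % is scaled to controls: 0 for no effect and ±100 for the full control effect.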 In short, it runs like this: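 HepG2 lysate (IL-1b/TNFa pre-activated) + biotin-GST-cJun 1-79 + anti-pSer73 cJun; cpd titration, 15 min RT; ATP 10 uM start; Tris pH 7.6, MgCl2, DTT, vanadate; beads in EDTA buffer; AlphaScreen.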
A general note: Alpha assays give light when donor and acceptor beads are brought close together.

Experiment [2] in a line: Cellular Toxicity (caspase-3) HepG2 (AID 654; active = well fitted curve in the direction sought with a large enough effect; an effect the other way counts as inactive or inconclusive;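 also: cells exposed to compound for 16 hours before reading; 0% = DMSO alone and 100% = caspase signal from 100 µM tamoxifen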). The essentials:
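Luminescent Caspase-Glo 3/7 readout after 16 hr compound exposure of human hepatocellular carcinoma HepG2 cells at 37 °C; qHTS concentration-response, normalized DMSO = 0%, 100 uM tamoxifen = 100%; AC50 by standard Hill equation.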

Experiment [3] in a line: Cellular Toxicity (caspase-3) HUV-EC-C (AID 656; active = well fitted curve in the direction sought with a large enough effect; an effect the other way counts as inactive or inconclusive). In short, it runs like this:
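Luminescent caspase-3/7 activation (aminoluciferin substrate cleavage) in HUV-EC-C cells after 16 hr compound exposure, 37°C. Signal normalized to DMSO basal and 100 uM tamoxifen as 100%; AC50 from concentration-response fitted with the Hill equation.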

A short description of experiment [4]: Cellular Toxicity (caspase-3) SHSY5Y (AID 657; active = well fitted curve in the direction sought with a large enough effect; an effect the other way counts as inactive or inconclusive;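 also: cells exposed to compound for 16 hours at 37 °C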). The essentials: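 Luminescent caspase-3/7 readout (aminoluciferin release) in SH-SY5Y cells after 16 h compound exposure in complete medium. Activity scaled between DMSO basal and 10 uM staurosporine as 100%; concentration-response fitted to Hill equation for AC50.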
Experiment [5] in a line: Cellular Toxicity (caspase-3) BJ (AID 658; active = well fitted curve in the direction sought with a large enough effect; an effect the other way counts as inactive or inconclusive;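 also: cells exposed to compound for 16 hours; 0% = DMSO basal and 100% = 10 µM staurosporine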). Conditions: Potency: caspase-3 activation. In short, it runs like this:
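qHTS, BJ fibroblasts, 1000 cells/well; 5 hr preincubation, 16 hr compound, 37 °C; Caspase-Glo 3/7 reagent, 1 hr RT; luminescence. DMSO = 0%, 10 uM staurosporine = 100%. Hill-equation AC50.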

Experiment [6] can be described thus: Cellular Toxicity (caspase-3) MRC-5 (AID 659; active = well fitted curve in the direction sought with a large enough effect; an effect the other way counts as inactive or inconclusive;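 also: 0% = DMSO basal and 100% = 10 µM staurosporine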). The essentials:
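MRC-5 fibroblasts, 1500/well; 16 h cpd, 37 °C; Caspase-Glo 3/7, 1 h RT; lumi read. Norm: DMSO = 0%, 10 uM staurosporine = 100%. Hill-fit AC50 from qHTS conc-response.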

A short description of experiment [7]: Cellular Toxicity (caspase-3) Mesangial (AID 660; active = well fitted curve in the direction sought with a large enough effect; an effect the other way counts as inactive or inconclusive;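 also: combined caspase 3 and 7 activity read by Caspase-Glo luminescence; cells exposed to compound for 16 h before the caspase read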). In short, it runs like this:
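Luminescent Caspase-Glo 3/7 readout (aminoluciferin substrate cleavage, 20 min RT) after 16 h compound exposure at 37 °C of normal human mesangial cells. Signal increase normalized between DMSO basal and 100 uM tamoxifen; Hill-equation AC50.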

The nature of experiment [8]: Cellular Toxicity (caspase-3) Hek293 (AID 664; active = well fitted curve in the direction sought with a large enough effect; an effect the other way counts as inactive or inconclusive;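 also: cells exposed to compound for 16 h at 37 °C before readout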). Conditions: HEK293 caspase-3 activation, DMSO = 0%, 100 µM tamoxifen = 100%; at 92.2 µM (top of the series). In short, it runs like this:
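Luminescent Caspase-Glo 3/7 readout (aminoluciferin release) in HEK293 cells after 16 h compound treatment, 37 °C. Normalization: DMSO = basal, 100 uM tamoxifen = 100% stimulation. Concentration-response fitted with standard Hill equation for AC50.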

The nature of experiment [9]: Cellular Toxicity (caspase-3) N2a (AID 665; active = well fitted curve in the direction sought with a large enough effect; an effect the other way counts as inactive or inconclusive;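 also: compound exposure lasted 16 h at 37 °C before readout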). The essentials: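 Luminescent Caspase-Glo 3/7 readout in N2a mouse neuroblastoma cells after 16 h compound exposure at 37 °C. Signal scaled to DMSO (basal) and 10 uM staurosporine (100%). Concentration-response fitted with Hill equation for AC50.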
Experiment [10] in a line: Cellular Toxicity (caspase-3) Renal Proximal Tubule (AID 667; active = well fitted curve in the direction sought with a large enough effect; an effect the other way counts as inactive or inconclusive;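 also: cells exposed to compound for 16 hours at 37 °C before detection; 0% = DMSO basal and 100% = 10 µM staurosporine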). Conditions: Potency: caspase-3 activation. In short, it runs like this:
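Luminescent caspase 3/7 signal from peptide-aminoluciferin cleavage measures apoptosis in freshly isolated rat kidney proximal tubule cells after 16 h compound exposure. Concentration-response data are normalized to DMSO and 10 uM staurosporine, and AC50 values come from Hill equation fits.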

Experiment [11] concerns the target Peroxisome proliferator-activated receptor alpha (Homo sapiens) (UniProt Q07869). Description: qHTS assay for small molecule agonists of the peroxisome proliferator-activated receptor alpha (PPARalpha) signaling pathway (AID 651778; active = well fitted curve in the direction sought with a large enough effect; an effect the other way counts as inactive or inconclusive; also: % of control where 0% means no effect). The conditions noted are these: PathHunter PPARalpha complementation, chemiluminescence, 6 h; max response: hits give high values. In short, it runs like this:
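Enzyme-fragment complementation assay in which ligand-bound PPARalpha translocates and forms an active enzyme that generates chemiluminescence. Cells were plated overnight, exposed to compound for 6 hr at 37 C, and then given detection reagent for 60 min at room temperature.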

The nature of experiment [12]: qHTS assay for small molecule agonists of the antioxidant response element (ARE) signaling pathway measured by Nrf2-dependant transcriptional activity - cell viability counter screen (AID 720653; active = well fitted curve in the direction sought with a large enough effect in the repeat runs; an effect the other way counts as inactive or inconclusive; also: % is scaled to controls: 0 for no effect and ±100 for the full control effect). The conditions noted are these: ARE-bla HepG2 viability, CellTiter-Glo ATP luminescence, 16 h; max response: hits give low values. The essentials:
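ARE-bla HepG2 cells treated with compounds for 16 h at 37C; this counter screen measures viability as intracellular ATP by CellTiter-Glo luminescence after 30 min at room temperature.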

A short description of experiment [13]: qHTS assay for cell viability of the p53RE-bla HCT-116 cell line (AID 743292; active = well fitted curve in the direction sought with a large enough effect; an effect the other way counts as inactive or inconclusive; also: % is scaled to controls: 0 for no effect and ±100 for the full control effect; nearly all actives have a fitted effect of over 55% in size). In short, it runs like this: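 Readout: CellTiter-Glo luminescence after 30 min RT. Treatment: compounds in DMSO, 16 h, 37 C. Cells: CellSensor p53RE-bla HCT-116, 4,000/well, preincubated 5 h.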
In general terms: In qHTS, concentration-response curves come from the screen itself.

Experiment [14] in a line: AP1 Signaling Pathway (AID 357).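 Also: ME-180 reporter cells stimulated with EGF at its EC50 level; % is scaled to controls: 0 for no effect and ±100 for the full control effect.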 The conditions noted are these: ME-180 AP-1-bla reporter, EGF-induced, beta-lactamase ratio, 5 h; at 7.69 µM (top of the series) unless noted. In short, it runs like this: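 Beta-lactamase reporter under AP-1 response element, ME-180 background. Stimulus: EC50 EGF. Compound exposure 5 h, 37 °C. Detection: CCF4, 2.5 h RT, 460/530 nm. Values: AC50 from titration.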

Experiment [15] has as its target Cytochrome P450 1A2 (Homo sapiens) (UniProt P05177). Description: p450-cyp1a2 (AID 410; calls by dose curve; also: potency is read from the fitted curve at half-maximal effect). The essentials:
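20nM CYP1A2, 100uM Luciferin-ME (=Km), 100mM KPO4; cpd 10 min RT; +NADPH regen, 60 min RT; stop/detect 20 min; luminescence. Normalized to furafylline 57 uM = full inhibition.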

Experiment [16] concerns the target Glucocorticoid receptor (Homo sapiens) (UniProt P04150). The experiment in a line: GR-GFP Redistribution (AID 450;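 active = compounds whose dose series gives a full or clear partial fitted curve of increased nuclear translocation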; also: potency is read from the fitted curve at half-maximal effect). Conditions: U2OS GR-GFP nuclear translocation, laser cytometry, 2 h.
For experiment [17] the target is unchanged. Description: GR-EFC Redistribution (AID 451; calls by dose curve; also: potency is read from the fitted curve at half-maximal effect). The conditions noted are these: CHO-K1 GR-EFC translocation, beta-gal luminescence, 2 h. The essentials:
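CHO-K1 cells expressing nuclear EA and GR-ED fragments of b-gal; compounds titrated up to 46 uM final, 2 h at 37 C. GR nuclear translocation read as complemented b-gal luminescence after 1 h RT detection.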

Experiment [18] addresses 3',5'-cyclic-AMP phosphodiesterase 4B (Homo sapiens) (UniProt Q07343). Description: qHTS Assay for Inhibitors of PDE-IV (AID 607; active = well fitted activation curve with a large enough effect in the main read-out, with a control signal flat, not every such curve was filed as active; also: % of control where 0% means no effect). In short, it runs like this: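 Cell-based read-out of cAMP via a modified cyclic nucleotide-gated channel and membrane potential dye (535/590 nm) in HEK293 cells expressing PDE4 endogenously. Compounds tested up to 22.9 uM final; 100 uM RO 20-1724 reference.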

Experiment [19] is described as follows: NFAT Signaling Pathway (AID 444).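 Also: carbachol stimulus at about its EC50 of 1 µM final; % is scaled to controls: 0 for no effect and ±100 for the full control effect.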 Conditions: Jurkat NFAT-bla M1, carbachol, beta-lactamase ratio, 5 h; at 7.69 µM (top of the series) unless noted. In short, it runs like this: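 Jurkat cells with NFAT-driven β-lactamase reporter and co-expressed M1 receptor, stimulated with carbachol (final 1 uM, ~EC50), compound titration, 5 h at 37 °C. CCF4 loaded 1 h at RT; 460/530 nm ratio gave %activity and AC50.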

A short description of experiment [20]: Stat Signaling Pathway (AID 446). Conditions: ME-180 (cervical carcinoma) SIE beta-lactamase reporter, IL-6 stimulated, 5 h; at 7.69 µM (top of the series) unless noted. In short, it runs like this:
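FRET read-out (405 nm excitation, 460/530 nm emission) of a beta-lactamase reporter under a STAT-inducible element in ME-180 cervical carcinoma cells. Cells with compound receive 40 pM IL-6 for 5 h. Values are normalised to AC90 stimulation and AC90 JAK-inhibitor controls.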

Each structure is given as a SMILES string. Several values for one entry are separate records, joined by “and”; a condition that tells them apart may be missing. Identical values can stand only once. Values without a mark were called inactive. Inconclusive results are not listed. Activity calls are given as the source filed them. Unless noted, calls follow the shape of the dose curve; as a rule, active = well fitted curve in either direction with a large enough effect (not every such curve was filed as active); inconclusive = small, poorly fitted or top-dose-only effect, or another doubt; inactive = flat fitted curve, though single readings scatter.

7 molecules from PubChem BioAssay (NCATS) can be followed below.

3',5'-cyclic-AMP phosphodiesterase 4B (Homo sapiens), sequence (Q07343 whole entry, looked up): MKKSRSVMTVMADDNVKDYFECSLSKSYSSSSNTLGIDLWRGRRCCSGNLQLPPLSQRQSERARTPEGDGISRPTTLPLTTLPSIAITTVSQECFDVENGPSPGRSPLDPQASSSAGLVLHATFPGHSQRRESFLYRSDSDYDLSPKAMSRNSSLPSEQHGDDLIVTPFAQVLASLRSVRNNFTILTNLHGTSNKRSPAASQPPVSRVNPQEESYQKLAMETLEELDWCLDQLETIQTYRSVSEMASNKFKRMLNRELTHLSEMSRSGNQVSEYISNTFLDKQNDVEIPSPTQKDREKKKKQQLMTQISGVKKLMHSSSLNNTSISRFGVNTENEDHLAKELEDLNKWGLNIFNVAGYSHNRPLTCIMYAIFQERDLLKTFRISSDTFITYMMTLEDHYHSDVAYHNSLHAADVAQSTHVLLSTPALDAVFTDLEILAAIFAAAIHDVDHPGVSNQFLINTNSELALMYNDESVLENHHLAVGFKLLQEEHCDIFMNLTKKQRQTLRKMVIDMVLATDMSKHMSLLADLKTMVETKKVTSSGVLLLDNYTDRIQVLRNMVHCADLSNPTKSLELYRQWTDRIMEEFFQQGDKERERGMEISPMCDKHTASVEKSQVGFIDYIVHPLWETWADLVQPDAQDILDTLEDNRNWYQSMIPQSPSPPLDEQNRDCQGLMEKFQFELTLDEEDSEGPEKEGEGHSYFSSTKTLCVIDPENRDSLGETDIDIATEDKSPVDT
Cytochrome P450 1A2 (Homo sapiens), sequence (P05177 whole entry, looked up): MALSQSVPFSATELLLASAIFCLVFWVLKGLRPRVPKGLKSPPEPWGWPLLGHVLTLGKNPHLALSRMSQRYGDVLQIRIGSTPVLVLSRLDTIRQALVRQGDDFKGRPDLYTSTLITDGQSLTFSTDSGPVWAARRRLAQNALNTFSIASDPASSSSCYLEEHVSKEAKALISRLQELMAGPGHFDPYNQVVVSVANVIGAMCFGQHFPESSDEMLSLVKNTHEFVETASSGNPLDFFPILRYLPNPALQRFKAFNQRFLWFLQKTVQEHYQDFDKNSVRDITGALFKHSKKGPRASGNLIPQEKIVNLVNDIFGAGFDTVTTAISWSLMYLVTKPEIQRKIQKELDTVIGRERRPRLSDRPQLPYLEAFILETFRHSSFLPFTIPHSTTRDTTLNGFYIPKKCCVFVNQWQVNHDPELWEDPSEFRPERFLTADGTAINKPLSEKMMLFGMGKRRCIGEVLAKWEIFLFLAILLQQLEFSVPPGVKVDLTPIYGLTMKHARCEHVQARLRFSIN
Glucocorticoid receptor (Homo sapiens), sequence (P04150 whole entry, looked up): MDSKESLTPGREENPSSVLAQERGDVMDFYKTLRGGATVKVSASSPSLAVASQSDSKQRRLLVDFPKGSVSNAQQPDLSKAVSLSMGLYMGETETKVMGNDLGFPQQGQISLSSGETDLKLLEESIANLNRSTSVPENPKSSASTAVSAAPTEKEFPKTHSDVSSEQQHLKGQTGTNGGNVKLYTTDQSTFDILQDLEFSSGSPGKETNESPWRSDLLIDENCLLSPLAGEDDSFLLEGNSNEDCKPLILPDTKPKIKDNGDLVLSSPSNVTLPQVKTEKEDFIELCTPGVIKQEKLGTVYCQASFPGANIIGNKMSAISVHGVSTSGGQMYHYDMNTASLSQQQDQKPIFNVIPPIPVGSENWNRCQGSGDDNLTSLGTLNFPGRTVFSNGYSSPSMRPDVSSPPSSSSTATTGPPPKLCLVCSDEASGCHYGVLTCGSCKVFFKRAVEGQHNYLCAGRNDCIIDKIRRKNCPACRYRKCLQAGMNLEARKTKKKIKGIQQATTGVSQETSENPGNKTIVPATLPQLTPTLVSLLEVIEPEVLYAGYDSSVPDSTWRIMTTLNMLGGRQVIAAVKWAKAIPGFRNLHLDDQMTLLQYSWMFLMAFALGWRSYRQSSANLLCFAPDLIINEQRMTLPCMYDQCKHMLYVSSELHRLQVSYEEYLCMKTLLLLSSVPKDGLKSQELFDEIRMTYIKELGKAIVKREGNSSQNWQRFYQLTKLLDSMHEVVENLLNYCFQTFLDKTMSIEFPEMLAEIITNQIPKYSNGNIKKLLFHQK
Peroxisome proliferator-activated receptor alpha (Homo sapiens), sequence (Q07869 whole entry, looked up, the tested form may be a part): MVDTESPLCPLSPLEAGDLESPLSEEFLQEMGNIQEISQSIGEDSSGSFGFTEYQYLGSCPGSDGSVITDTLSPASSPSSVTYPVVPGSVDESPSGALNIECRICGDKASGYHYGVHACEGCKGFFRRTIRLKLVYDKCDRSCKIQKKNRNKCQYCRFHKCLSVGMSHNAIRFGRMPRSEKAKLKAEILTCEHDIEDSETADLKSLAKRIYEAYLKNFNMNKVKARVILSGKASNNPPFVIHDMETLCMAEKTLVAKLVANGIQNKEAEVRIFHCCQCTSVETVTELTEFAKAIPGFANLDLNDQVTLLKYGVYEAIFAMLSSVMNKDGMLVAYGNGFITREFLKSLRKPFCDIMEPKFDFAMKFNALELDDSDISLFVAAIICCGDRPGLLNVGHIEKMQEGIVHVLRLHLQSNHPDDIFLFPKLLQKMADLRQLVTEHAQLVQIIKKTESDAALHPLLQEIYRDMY

Consider `CC(=O)OC1CC(C)OC(C)O1` (stereo unspecified), for which the Potency entry in experiment [1], in experiment [2], in [3], in experiment [4], in experiment [5] and in experiment [10] was “inactive” in each case. In experiment [13], the Potency result was “inactive”. Moreover, the result in [6], in [7] and in [9] was inactive. Moreover, the caspase-3 activation in experiment [8] was 2.93%. Moreover, the max response in experiment [11] was -4.25% and 0.0018%; in [12], 6.75% and -0.741%.

With `COc1cc(O)c2c(O)c3c(c4c2c1[C@@]1(C4)C(C)=CCCC1(C)C)[C@H](O)[C@@]1(O)CC(=O)C(C(N)=O)=C(O)[C@]1(O)C3=O`, in [14], the activity change, negative = inhibition was -27.8%. For the same molecule, the Potency is 3.16 µM (active) in experiment [15], more than 46 µM in experiment [16] and more than 9.22 µM in experiment [17]. Moreover, the Potency entry in experiment [1] and in [18] was “inactive” throughout.

As to `COc1cc2c(cc1O)CC[C@@H]1[C@@H]2CC[C@@]2(C)[C@H](O)CC[C@H]12`, the activity change, negative = inhibition in [14] was -4.01% [at 38 µM]; in experiment [19] it was -2.76% [at 38 µM]. For the same molecule, the activity, negative = inhibition in experiment [20] was -17.5% [at 38 µM]. For the same molecule, the Potency in experiment [16] and in [17] was more than 46 µM in each case. The Potency result in experiment [1] and in experiment [18] was “inactive” each time.

Turning to `Nc1ccccc1S[C@@H](C[N+](=O)[O-])c1ccc2c(c1)OCO2`, the activity change, negative = inhibition in experiment [14] is 11.2%. Further, the Potency in [15] was 0.631 µM (active); in [16], more than 46 µM; in experiment [17], more than 9.22 µM. In addition, in [20], the activity, negative = inhibition is -19.6%. Besides, in experiment [1], the Potency entry was “inactive”.

With `c1ccc(C[n+]2cccc(-c3cc4ccccc4[nH]3)c2)cc1`, the activity change, negative = inhibition in [14] is 2.74%. The Potency is 1.26 µM (active) in experiment [15], more than 46 µM in experiment [16] and more than 9.22 µM in [17]. In experiment [20], the activity, negative = inhibition is -0.473%. Besides, the Potency result in experiment [1] and in experiment [18] was “inactive” each time.

As for `COc1ccc(CCN(C)CCC[C@@](C#N)(c2cc(OC)c(OC)c(OC)c2)C(C)C)cc1OC`, the values for the activity change, negative = inhibition in [14] and in experiment [19] were 2.08% [at 38 µM] and -29.4% [at 38 µM], respectively. The activity, negative = inhibition in experiment [20] is -12.4% [at 38 µM]. Besides, the Potency in experiment [16] and in experiment [17] was more than 46 µM throughout.

As to `COc1cc(OC)cc([C@H](CNc2ncnc3c2ncn3[C@@H]2O[C@@H](CO)[C@H](O)[C@@H]2O)c2ccccc2C)c1`, the Potency result in experiment [15], in experiment [1] and in [18] was “inactive” each time. Further, the activity change, negative = inhibition in experiment [19] was 19.3% [at 38 µM]. Also, the activity, negative = inhibition in [20] is 3.32% [at 38 µM]. Further, the Potency in experiment [16] and in experiment [17] was more than 46 µM each time.
